In PubChem BioAssay AID1159580 (chemical genetic matrix, 2015):
Hit rate of the full screen: of about 5,500 compounds, about 2,000 (36%) were called active. About 18% were inconclusive and are not listed. Cut-off read from the data, not from the text of the source: active = normalized growth mostly below about 0.91 (no sharp cut-off); inconclusive = no clear call, values can overlap the other calls; inactive = mostly above about 0.92. The list shows a part of the results.

Test: chemical genetic growth profiling, strain panel (AID 1159580);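 note: tested at 20 µM; growth read once vehicle control cultures reached saturation at 30 °C; 1 = growth at the plate median or of vehicle wells; lower values mean less growth of the strain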
Conditions: growth OD

Measured: normalized growth

CSc1nc(N)nc(C(C)(C)C)n1
inactive: S. cerevisiae deletion strains, locus YAL013W, strain DEP1, hits give low values 1.01 | S. cerevisiae deletion strains, locus YBR229C, strain ROT2, hits give low values 1 | S. cerevisiae deletion strains, locus YCL061C, strain MRC1, hits give low values 0.993 | S. cerevisiae deletion strains, locus YDL101C, strain DUN1, hits give low values 0.976 | S. cerevisiae deletion strains, locus YDL134C, strain PPH21, hits give low values 1.01 | S. cerevisiae deletion strains, locus YDR150W, strain NUM1, hits give low values 0.978 | S. cerevisiae deletion strains, locus YEL061C, strain CIN8, hits give low values 1.02 | S. cerevisiae deletion strains, locus YGR078C, strain PAC10, hits give low values 1.01 | S. cerevisiae deletion strains, locus YHR030C, strain SLT2, hits give low values 0.974 | S. cerevisiae deletion strains, locus YHR087W, strain rtc3, hits give low values 1 | S. cerevisiae deletion strains, locus YJL187C, strain SWE1, hits give low values 1.02 | S. cerevisiae deletion strains, locus YJR043C, strain POL32, hits give low values 1.01 | S. cerevisiae deletion strains, locus YJR075W, strain HOC1, hits give low values 0.978 | S. cerevisiae deletion strains, locus YLR039C, strain RIC1, hits give low values 1.01 | S. cerevisiae deletion strains, locus YLR058C, strain SHM2 (second series), hits give low values 1.02 | S. cerevisiae deletion strains, locus YLR085C, strain ARP6, hits give low values 1.03 | S. cerevisiae deletion strains, locus YLR262C, strain YPT6, hits give low values 1.01 | S. cerevisiae deletion strains, locus YML094W, strain GIM5, hits give low values 0.981 | S. cerevisiae deletion strains, locus YMR219W, strain ESC1, hits give low values 1.02 | S. cerevisiae deletion strains, locus YMR263W, strain SAP30, hits give low values 0.991 | S. cerevisiae deletion strains, locus YNL128W, strain TEP1, hits give low values 1.02 | S. cerevisiae deletion strains, locus YNL153C, strain GIM3, hits give low values 0.982 | S. cerevisiae deletion strains, locus YNL298W, strain CLA4 (second series), hits give low values 1.03 | S. cerevisiae deletion strains, locus YNL322C, strain KRE1, hits give low values 1 | S. cerevisiae deletion strains, locus YNR030W, strain Alg12, hits give low values 1 | S. cerevisiae deletion strains, locus YOL006C, strain TOP1, hits give low values 0.968 | S. cerevisiae deletion strains, locus YPL055C, strain LGE1, hits give low values 0.989 | S. cerevisiae deletion strains, locus YPL241C, strain CIN2, hits give low values 1.11 | S. cerevisiae deletion strains, locus YPR135W, strain CTF4, hits give low values 0.951 | S. cerevisiae strains, strain wild type, hits give low values 1.02
